The values below come from PubChem BioAssay AID720511 (Broad Institute, 2013).

Each structure is given as a SMILES string. Several values for one entry are separate records, joined by “and”; a condition that tells them apart may be missing. Identical values can stand only once. The whole screen tested about 350,000 compounds, of which about 1,300 (0.37%) were called active. The sample as a whole holds a higher share of actives than the screen did. Values without a mark were called inactive.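 The calls were made as follows: active = mean added fluorescence quench of at least 8% versus neutral control, with both replicates also reaching 8%; inconclusive = only one of the mean or replicate conditions met; inactive = mean below 8% and not both replicates reaching 8%.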

The assay can be described thus: F508del CFTR correction, initial screen, CFBE line, single point (AID 720511).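 Also: cells transiently co-express mutant CFTR-F508del with the halide-sensitive YFP; corrector assay measuring rescue of mutant channel to the surface after 24 h compound exposure.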 The following applies: CFBE cells, YFP halide quenching, at 7.58 µM, active compounds read high, % fluorescence drop versus neutral controls, stimulated with forskolin plus potentiator P3.
With `NS(=O)(=O)c1cc(Cl)c(Cl)c(S(N)(=O)=O)c1`, the activity (quench increase) was 9.04% (active). In the case of `Cc1ccc2[nH]c(=O)c(CC(=O)O)c(-c3ccccc3)c2c1`, the activity (quench increase) is -4.85%. To `COc1ccc(C#Cc2ccc3c(c2)[C@]2(C(=O)N3)[C@H](C(=O)N3CCc4cc(OC)c(OC)cc4C3)[C@H]3C(=O)O[C@H](c4ccccc4)[C@H](c4ccccc4)N3[C@@H]2c2ccc(O)cc2)cc1` belongs -2.79%.

Turning to `Cc1cccc(NS(=O)(=O)c2ccc(-c3cnc(C4CC4)o3)cc2)c1`, the activity (quench increase) is 10% (active). To `CNC[C@H]1Oc2ccc(NC(=O)Nc3ccc(F)cc3)cc2C(=O)N([C@@H](C)CO)C[C@@H]1C` belongs 2.71%; to `Cc1cccc(CNS(=O)(=O)c2ccc(-c3cnc(C4CC4)o3)cc2)c1`, 2.12%; to `CCS(=O)(=O)N1CCC2(CC1)CN[C@H](CO)c1c2c2ccc(OC)cc2n1C`, 0.371%. Take `C[C@@H]1CCCCO[C@@H](CN(C)CC2CC2)[C@@H](C)CN([C@H](C)CO)C(=O)c2cc(NC(=O)Nc3cccc4ccccc34)ccc2O1`: the activity (quench increase) was -0.347%. In the case of `Cc1ccc(S(=O)(=O)N(C)C[C@H]2OCCCC[C@@H](C)Oc3ccc(NC(=O)NC4CCCCC4)cc3C(=O)N([C@H](C)CO)C[C@@H]2C)cc1` it was 0.861%. `CC(C)NC(=O)N(C)C[C@H]1Oc2ccc(NC(=O)Cn3cnnn3)cc2CC(=O)N([C@H](C)CO)C[C@H]1C`: the activity (quench increase) was -1.17%.

For the molecule `COc1ccc2c3c([nH]c2c1)[C@H](CO)N(C(=O)c1ccccc1)CC31CN(C(=O)Nc2cccc(F)c2)C1`, the activity (quench increase) is 0.989%. As for `O=C1CN(S(=O)(=O)Cc2ccccc2)C[C@@H]2[C@@H](c3ccc(C#Cc4cccc(F)c4)cc3)[C@@H](CO)N12`, the activity (quench increase) was 9.07% (active).

With `Cc1ccc(S(=O)(=O)N[C@@H]2CC[C@H](CCn3cc(-c4cccc(F)c4)nn3)O[C@@H]2CO)cc1`, the activity (quench increase) was -2.65%. To `S=c1[nH]nc(-c2ccc(Cl)cc2)n1CC1CCCO1` (stereo unspecified) belongs -0.339%.

For `COCC(=O)Nc1ccc2c(c1)OC[C@@H](C)N(C(=O)c1ccncc1)C[C@@H](C)[C@@H](OC)CN(C)C2=O`, the activity (quench increase) was -2.81%.

For `C#Cc1cc(N2CCN(C(=O)c3ccoc3)CC2)n2nc(-c3cccc(Cl)c3)cc2n1`, the activity (quench increase) was 8.96% (active). To `COc1ccc(NC(=O)C2(C)Cc3c(-c4ccc(C(N)=O)cc4)ccnc3O2)cc1` (stereo unspecified) belongs -0.667%; to `CCCn1nc(C(=O)Nc2ccc3nc(C)sc3c2)c2ccccc2c1=O`, -0.539%; to `CO[C@@H]1CN(C)C(=O)c2ccc(NS(=O)(=O)c3cccc(Cl)c3)cc2OC[C@H](C)NC[C@H]1C`, -1.91%. In the case of `CO[C@H]1CN(C)C(=O)c2cc(NC(C)=O)ccc2OC[C@H](C)N(C(=O)C2CC2)C[C@H]1C` it was 4.09%. In the case of `CCC(=O)c1ccc(OCC(=O)OCC(=O)N2CCc3ccccc3C2)cc1` it was 33.2% (active); in that of `COc1cccc(-c2ccc3c(c2)O[C@@H](CN(C)Cc2ccncc2)[C@H](C)CN([C@H](C)CO)S3(=O)=O)c1`, 3.64%; in that of `CC(=O)Nc1ccc(S(=O)(=O)N(C)c2nc3ccccc3nc2Cl)cc1`, 2.1%.

Turning to `O=S(=O)(NCc1ccc(Cl)cc1Cl)c1cccs1`, the activity (quench increase) was 0.403%. To `COc1ccc(/C=C2/CCCc3ccccc3C2=O)cc1` belongs 14.3% (active); to `C[C@H](CO)N1C[C@H](C)[C@H](CN(C)C(=O)Nc2ccccc2)Oc2ccc(NC(=O)C3CC3)cc2CC1=O`, 1.47%; to `NS(=O)(=O)c1ccc(CNC(=O)c2cnccn2)cc1`, 3.51%. To `O=C(NCCC1CCCCN1S(=O)(=O)c1cccs1)C(=O)Nc1ccc(F)cc1F` (stereo unspecified) belongs 8.8% (active). To `COc1ccccc1-c1cc(NC(C)=O)c2ncc(-c3ccc(F)cc3)n2c1` belongs 3.05%. As to `CCCC#Cc1cnc2c(c1)C(=O)N([C@@H](C)CO)C[C@@H](C)[C@@H](CN(C)Cc1ccccc1F)O2`, the activity (quench increase) is 0.509%. In the case of `Cc1noc(C)c1NC(=O)Nc1ccc2c(c1)CC(=O)N([C@@H](C)CO)C[C@H](C)[C@@H](CN(C)CC1CCCCC1)O2` it was 0.161%. In the case of `Clc1ccc(Nc2ccc3ccccc3n2)cc1` it was 9.55% (active). In the case of `CN(C)CCN1CCN(c2cc(-c3cccc(Cl)c3)nc3ccnn23)CC1` it was -1.38%. For the molecule `CCCNC(=O)[C@@H]1[C@@H](CO)[C@@H]2Cn3c(cccc3=O)[C@H]1N2C(=O)Nc1cc(F)ccc1F`, the activity (quench increase) was -0.221%. To `C[C@@H]1CN([C@H](C)CO)C(=O)Cc2cc(NC(=O)NC3CCCCC3)ccc2O[C@H]1CN(C)S(C)(=O)=O` belongs 0.525% and 3.05%; to `Cc1ccc(CN(C)CC(=O)Nc2cccc([N+](=O)[O-])c2)o1`, 10.1% (active). In the case of `COc1ccccc1-n1c(CNC(=O)c2ccccc2)nnc1SCC(=O)Nc1nnc(C)s1` it was 2.1%. To `CN(CC(=O)Nc1ccc(Cl)cc1)C(=O)CNC(=O)c1ccc2ccccc2c1` belongs -7.73%; to `C[C@H](CO)N1C[C@H](C)[C@@H](CN(C)C(=O)C2CC2)Oc2ncc(-c3cccc(C#N)c3)cc2C1=O`, 0.111%.

Consider `CCOc1ccc(NC(=O)c2ccc(NC(=O)COC(=O)c3ccc(NC(=O)CC#N)cc3)cc2)cc1`, for which the activity (quench increase) was -1.21%. To `COc1ccc2c3c(n(C)c2c1)[C@H](CO)N(S(=O)(=O)c1ccc(C)cc1)CC31CN(C(=O)c2ccccn2)C1` belongs 1.98%; to `C[C@@H]1CN([C@@H](C)CO)C(=O)c2cc(NS(C)(=O)=O)ccc2O[C@@H]1CN(C)C(=O)Nc1ccc(F)cc1`, -3.43%. As to `NS(=O)(=O)c1ccc(NC(=S)Nc2ccc(Br)c(Cl)c2)cc1`, the activity (quench increase) was 1.17%. Consider `CCOC(=O)Cc1ncccc1C(=O)Nc1ccc(OC(F)(F)F)cc1`, for which the activity (quench increase) is -3.45%. In the case of `COc1ccc2[nH]c3c(C)c4cc[n+](C)cc4c(C)c3c2c1` it was 12.8% (active); in that of `NC(=O)c1ncn([C@@H]2O[C@H](C(=O)O)[C@@H](O)[C@H]2O)n1`, 2.03%. To `COCC(=O)N1CC[C@H]2[C@H](CO)Nc3ccc(-c4ccc(C(=O)N(C)C)cc4)cc3[C@H]21` belongs -0.359%; to `COc1ccc(NC(=O)C2(C)Cc3c(-c4cccc(NC(C)=O)c4)ccnc3O2)cc1OC` (stereo unspecified), -0.498%; to `CCOC(=O)c1c(NC(=O)CN2C(=O)NC3(CCC(C)CC3)C2=O)sc(C)c1CC` (stereo unspecified), 8.23% (active). On to `COc1ccc(-c2cc(C(=O)N/N=C/c3cccnc3)c3ccccc3n2)c(OC)c1`, for which the activity (quench increase) is -13%. In the case of `O=C(NCC[C@H]1CC[C@H](NC(=O)C2CC2)[C@@H](CO)O1)c1ccc(F)cc1` it was 1.43%; in that of `Cc1ccc(S(=O)(=O)Nc2cccc3c2O[C@@H](CN(C)S(=O)(=O)c2ccc(C)cc2)[C@H](C)CN([C@@H](C)CO)C3=O)cc1`, -1.75%.

On to `CCOC(=O)N1CCN(S(=O)(=O)c2ccc3c(c2)C(C)C(=O)N3)CC1` (stereo unspecified), for which the activity (quench increase) was 8.05% (active). To `CCOC(=O)c1c(NC(=O)C2CC=CCC2C(=O)O)sc(C)c1CC` (stereo unspecified) belongs 0.585%; to `COc1ccc(-c2c(C)cc3oc(=O)cc(-c4ccccc4)c3c2C)cc1F`, 3.75%; to `C[C@@H]1CCCCO[C@@H](CN(C)C(=O)Cc2ccccc2)[C@H](C)CN([C@@H](C)CO)C(=O)c2cc(NC(=O)Nc3ccc(F)cc3)ccc2O1`, -1.42%. Turning to `O=C(C1CC1)N1CC(=O)N2[C@H](CO)[C@@H](c3ccc(-c4ccccc4F)cc3)[C@@H]2C1`, the activity (quench increase) is 11.5% (active). To `O=C(C[C@H]1CC[C@H]2[C@@H](COC[C@@H](O)CN2C(=O)c2ccc3c(c2)OCO3)O1)NC1Cc2ccccc2C1` belongs 3.06%; to `C[C@H](CO)N1C[C@H](C)[C@@H](CN(C)C(=O)NC2CCCCC2)Oc2c(NC(=O)Nc3ccc(F)cc3)cccc2C1=O`, 3.54%; to `C[C@H]1CN([C@@H](C)CO)C(=O)c2cccc(NC(=O)Nc3ccc(C(F)(F)F)cc3)c2O[C@H]1CN(C)C(=O)NC1CCCCC1`, 8.85% (active). In the case of `COc1ccc(/C=C2\CCc3ccccc3C2=O)c(OC)c1OC` it was -2.36%; in that of `COc1ccccc1-c1cc2nc(NCc3cccc(Cl)c3)ccn2n1`, 0.85%; in that of `C[C@H]1CN([C@@H](C)CO)C(=O)c2cc(/C=C/c3ccccc3)cnc2O[C@@H]1CN(C)C(=O)c1ccc(F)cc1`, -2.58%. As for `CC1(C(=O)NCc2ccc(F)c(F)c2)Cc2c(-c3ccc4c(c3)OCO4)ccnc2O1` (stereo unspecified), the activity (quench increase) is 0.827%. Regarding `Cn1c(Nc2cccc(Cl)c2)nc2ccccc21`, the activity (quench increase) is 0.14%.

Consider `O=C1c2ccccc2C(=O)N1CCC#Cc1ccc2cc(C3(O)CCCCC3)oc(=O)c2c1`, for which the activity (quench increase) was 4.94%. In the case of `C[C@@H]1CN([C@H](C)CO)C(=O)c2cccc(NC(=O)Nc3ccccc3)c2O[C@@H]1CN(C)C(=O)NC1CCCCC1` it was -1.15%; in that of `CN1C(=O)c2cc(NC(=O)Nc3ccccc3Cl)ccc2OC[C@H]2O[C@@H](CC(=O)O)CC[C@H]21`, 2.42%. Consider `C[C@H](CO)N1C[C@H](C)[C@H](CN(C)S(=O)(=O)c2ccc(Cl)cc2)Oc2c(NS(C)(=O)=O)cccc2C1=O`, for which the activity (quench increase) is 1.05%. In the case of `COc1ccc(CNS(=O)(=O)c2cc(-c3cc(C)no3)ccc2C(C)C)cc1` it was 10.7% (active); in that of `COc1ccc(CN(C)C[C@@H]2OCCCC[C@@H](C)Oc3ccc(NC(=O)Nc4ccc(OC)cc4)cc3C(=O)N([C@@H](C)CO)C[C@@H]2C)cc1`, -0.139%.
